Here are results for 6 compounds from PubChem BioAssay (NCI).

What all share (test): NCI-60 one-dose screen, 48 h (100 = growth as untreated, 0 = no growth, -100 = all killed)
Conditions in all cases: 10 µM

The test system of test [1] is K-562 leukemia.
The subject of test [2] is MDA-MB-231 breast.
The test system of test [3] is RXF 393 renal.
In test [4] the test system is SF-268 CNS.
Test [5] deals with SF-295 CNS.
Test [6] has as its system SF-539 CNS.
Test [7] deals with UACC-257 melanoma.
Test [8] relates to M14 melanoma.
For test [9], the system named is HT29 colon.
The subject of test [10] is SNB-75 CNS.
Test [11] concerns SNB-19 CNS.
Test [12] concerns PC-3 prostate.
Test [13] concerns SK-MEL-5 melanoma.
Test [14] has as its system UACC-62 melanoma.
Test [15] has as its system LOX IMVI melanoma.
Test [16] concerns SK-MEL-28 melanoma.
For test [17], the system named is SK-MEL-2 melanoma.
Test [18] deals with MALME-3M melanoma.
In test [19] the test system is HCT-15 colon.
Test [20] relates to U251 CNS.

This is part of a sample that, as a whole, favours compounds with a hit. Of some 83,000 tested, about 20% had one in any assay.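 A percent growth of 40 corresponds to 60% growth inhibition; 0 means no net growth; -100 means all cells died. Active threshold: below 10.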 Unmarked numbers belong to inactive results. Calls of active or inactive are those of the source.

As to `COc1ccc(-c2ccc3cc(C(=O)Nc4ccc(O)c(C(=O)/C=C/c5cc(OC)c(OC)c(OC)c5)c4)ccc3c2)cc1`, the growth in test [1] was 59%; in [2], 85.6%; in test [3] it was 93%; in [4], 105%; in test [5] it was 101%; in test [6], 103%. For the same compound, the growth in test [7] is 97.9%; in test [8], 89.1%; in [9], 95.3%; in test [10], 94%; in test [11] it was 96.1%; in test [12], 65.5%. For the same compound, the growth in [13] is 72.6%; in test [14], 71.1%; in [15], 81.3%; in test [16], 106%; in [17], 99.5%.
As to `COc1ccc(NC(=O)CSc2nc3ccccc3c(=O)n2CCc2ccccc2)cc1`, the growth in [18] is 60.3%; in test [2], 61.5%; in test [4], 53.7%; in test [5], 91.5%; in [6], 79.5%; in [7], 87.9%. Further, the growth in test [8] is 75.3%; in [19] it was 92.1%; in test [9] it was 110%; in test [10], 28.7%; in [11] it was 59.4%; in test [20], 71.4%. Also, the growth in [12] is 106%; in test [13], 86.6%; in test [14] it was 89.8%; in test [15], 92.9%; in test [16] it was 91.6%; in test [17], 121%.
`Cn1c(C(N)=O)cc2c1-c1nc(Nc3ccccc3)ncc1CCC2`: the growth in test [1] is 49.8%; in test [2], 38.1%; in test [3] it was 3.67% (active); in test [4], 47.8%; in test [5], 60.6%; in test [6], 35.5%. For the same compound, the growth in [7] is 74.3%; in test [8], 45.5%; in [19], 34.6%; in [9], 70%; in test [10], 35.6%; in [11] it was 58.4%. The growth is 59.5% in test [12]; 72.1% in [13]; 37.1% in [14]; 40.5% in [15]; 68.7% in [16]; 46% in test [17].
As to `CCc1ccc2c(c1)N(CCO)C1=C(C(=O)OC1)C2c1ccccc1` (configuration not stated), the growth was 49.1% in [1]; 103% in test [2]; 94.3% in [3]; 106% in [4]; 86% in test [5]; 103% in test [6]. The growth in test [8] is 78.9%; in test [19] it was 71.6%; in [9] it was 86.3%; in test [10], 88%; in test [11] it was 104%; in test [12], 93.5%. For the same compound, the results for the growth in [13], in test [15] and in test [16] were 87.3%, 94.5% and 90.9%, respectively.
Consider `O=c1c2ccccc2nc(SCCN2CCCCC2)n1CCc1ccccc1`, for which the growth was 66.5% in test [2]; 101% in [4]; 87.5% in [5]; 90.2% in test [6]; 95.9% in test [7]; 103% in test [8]. Moreover, the growth in test [19] was 80.7%; in test [9] it was 30.1%; in test [10], 87%; in test [11], 102%; in test [20], 86.7%; in test [12] it was 89.2%. Also, the growth is 76.7% in [13]; 97.8% in test [14]; 81.6% in test [15]; 101% in test [16]; 102% in test [17].
With `N=c1c2c(-c3ccccc3)c(-c3ccccc3)n(Cc3ccccc3)c2ncn1CCCO`, the growth was -0.624% (active) in test [1]; 39% in [2]; 12.7% in test [3]; 41.4% in test [4]; 88.3% in test [5]; 54.1% in [6]. For the same compound, the growth in test [7] is -24.9% (active); in test [8] it was 43.4%; in [9], 0.266% (active); in [10], 39.7%; in test [11], 48.3%; in [20], 24.5%. For the same compound, the growth was 33.8% in test [12]; -4.56% (active) in [13]; 44.2% in [14]; 13% in [15]; 47% in test [17].
